Laboratory results from PubChem BioAssay (NCATS).
Records with an inconclusive call do not appear. Active and inactive are the calls of the source. Unless noted, calls follow the shape of the full dose curve.

Key:
[1] = Validation screen for inhibitors of Lassa infection (AID 463096)
[2] = Validation screen for small molecules that induce DNA re-replication in MCF 10A normal breast cells (AID 463097; active = well fitted activation curve with a large enough effect; also: nearly all actives have a fitted effect of over 60% in size)
Outline: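 Following 48 hr compound incubation (37 C, 5% CO2), MCF 10A cells receive Hoechst for 40 min at 37 C. Nuclei are then scanned (excitation 405 nm, emission 500-530 nm) for total fluorescence intensity.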

Row | SMILES | outcome [1] | outcome [2]
1 | COc1ccc2[nH]cc(CCNC(C)=O)c2c1 | inactive | 
2 | CC(C)NCC(O)c1cc(O)cc(O)c1 (stereo not given) | inactive | 
3 | O=C1NCC2(CCN(CCc3ccccc3)CC2)O1 | inactive | 
4 | CCN(CC)CCNC(=O)c1cc(S(C)(=O)=O)ccc1OC | inactive | 
5 | C[C@]12CCC(=O)C=C1CC[C@@H]1[C@@H]2CC[C@]2(C)C(=O)CC[C@@H]12 | inactive | inactive
6 | CC(=O)N1CCN(c2ccc(OC[C@H]3CO[C@](Cn4ccnc4)(c4ccc(Cl)cc4Cl)O3)cc2)CC1 | inactive | 
7 | NCCCNCCSP(=O)(O)O | inactive | 
8 | C[C@](N)(Cc1ccc(O)cc1)C(=O)O | inactive | 
9 | FC(F)(F)c1ccccc1-n1ccnc1 | inactive | 
10 | O=c1[nH]cnc2[nH]ncc12 | inactive | 
11 | C1COC(NC(C2CC2)C2CC2)=N1 | inactive | 
12 | CC(=O)OC(C)C[N+](C)(C)C (stereo not given) | inactive | 
13 | COC(=O)[C@@H]1[C@H]2C[C@H]3c4[nH]c5ccccc5c4CCN3C[C@@H]2CC[C@@H]1O | inactive | 
14 | NC(=O)c1cnccn1 | inactive | 
15 | COCCOC(=O)C1=C(C)NC(C)=C(C(=O)OC(C)C)C1c1cccc([N+](=O)[O-])c1 (stereo not given) | inactive | 
16 | CCN(Cc1ccncc1)C(=O)C(CO)c1ccccc1 (stereo not given) | inactive | 
17 | NCCS(=O)(=O)O | inactive | 
18 | O=C(NCC1CCCCN1)c1cc(OCC(F)(F)F)ccc1OCC(F)(F)F (stereo not given) | inactive | 
19 | CO/N=C(\C(=O)N[C@@H]1C(=O)N2C(C(=O)O)=C(COC(C)=O)CS[C@H]12)c1csc(N)n1 (stereo in doubt) | inactive | 
20 | CC(C)C(=O)c1c(C(C)C)nn2ccccc12 | inactive | 
21 | C[C@H]1O[C@@H](n2cc(F)c(=O)[nH]c2=O)[C@H](O)[C@@H]1O | inactive | 
22 | C[C@]12CCC(=O)C=C1CC[C@@H]1[C@@H]2[C@@H](O)C[C@@]2(C)[C@H]1CC[C@]2(O)C(=O)COC(=O)CCC(=O)O | inactive | 
23 | NC(Cc1ccc(Cl)cc1)C(=O)O (stereo not given) | inactive | 
24 | CCC1(C)CC(=O)NC1=O (stereo not given) | inactive | 
25 | CC(C)NNC(=O)c1ccncc1 | inactive | 
26 | CC(CCc1ccc(O)cc1)NCCc1ccc(O)c(O)c1 (stereo not given) | inactive | 
27 | CNCC(O)c1ccc(O)c(O)c1 (stereo not given) | inactive | 
28 | CC(=O)OCC(=O)[C@@]1(O)CC[C@H]2[C@@H]3CCC4=CC(=O)CC[C@]4(C)[C@H]3C(=O)C[C@@]21C | inactive | 
29 | CCCCCCCCCCCCCCCC(=O)NCCO | inactive | 
